Measurements: PubChem BioAssay
Where “and” joins values, the source holds several entries; their conditions need not be identical. Equal values may be shown once. Records with an inconclusive call do not appear. Calls of active or inactive are those of the source.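 Rule for the calls, unless noted: active = compounds whose cell count with miR-34 switched on is under 0.7 times the count with it off; inactive = the rest.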

How the values were obtained:
[1] = target: ATP-dependent translocase ABCB1 (Homo sapiens) (UniProt P08183); experiment: P-glycoprotein substrate transport blockade – cell-based (AID 377; in the data active = fluorescence slope change above about 50%); settings: MDR1-expressing cells, fluorescent substrate accumulation slope; stronger effect = higher value; concentration not given here
Chain of ATP-dependent translocase ABCB1 (Homo sapiens) (P08183 whole entry, looked up): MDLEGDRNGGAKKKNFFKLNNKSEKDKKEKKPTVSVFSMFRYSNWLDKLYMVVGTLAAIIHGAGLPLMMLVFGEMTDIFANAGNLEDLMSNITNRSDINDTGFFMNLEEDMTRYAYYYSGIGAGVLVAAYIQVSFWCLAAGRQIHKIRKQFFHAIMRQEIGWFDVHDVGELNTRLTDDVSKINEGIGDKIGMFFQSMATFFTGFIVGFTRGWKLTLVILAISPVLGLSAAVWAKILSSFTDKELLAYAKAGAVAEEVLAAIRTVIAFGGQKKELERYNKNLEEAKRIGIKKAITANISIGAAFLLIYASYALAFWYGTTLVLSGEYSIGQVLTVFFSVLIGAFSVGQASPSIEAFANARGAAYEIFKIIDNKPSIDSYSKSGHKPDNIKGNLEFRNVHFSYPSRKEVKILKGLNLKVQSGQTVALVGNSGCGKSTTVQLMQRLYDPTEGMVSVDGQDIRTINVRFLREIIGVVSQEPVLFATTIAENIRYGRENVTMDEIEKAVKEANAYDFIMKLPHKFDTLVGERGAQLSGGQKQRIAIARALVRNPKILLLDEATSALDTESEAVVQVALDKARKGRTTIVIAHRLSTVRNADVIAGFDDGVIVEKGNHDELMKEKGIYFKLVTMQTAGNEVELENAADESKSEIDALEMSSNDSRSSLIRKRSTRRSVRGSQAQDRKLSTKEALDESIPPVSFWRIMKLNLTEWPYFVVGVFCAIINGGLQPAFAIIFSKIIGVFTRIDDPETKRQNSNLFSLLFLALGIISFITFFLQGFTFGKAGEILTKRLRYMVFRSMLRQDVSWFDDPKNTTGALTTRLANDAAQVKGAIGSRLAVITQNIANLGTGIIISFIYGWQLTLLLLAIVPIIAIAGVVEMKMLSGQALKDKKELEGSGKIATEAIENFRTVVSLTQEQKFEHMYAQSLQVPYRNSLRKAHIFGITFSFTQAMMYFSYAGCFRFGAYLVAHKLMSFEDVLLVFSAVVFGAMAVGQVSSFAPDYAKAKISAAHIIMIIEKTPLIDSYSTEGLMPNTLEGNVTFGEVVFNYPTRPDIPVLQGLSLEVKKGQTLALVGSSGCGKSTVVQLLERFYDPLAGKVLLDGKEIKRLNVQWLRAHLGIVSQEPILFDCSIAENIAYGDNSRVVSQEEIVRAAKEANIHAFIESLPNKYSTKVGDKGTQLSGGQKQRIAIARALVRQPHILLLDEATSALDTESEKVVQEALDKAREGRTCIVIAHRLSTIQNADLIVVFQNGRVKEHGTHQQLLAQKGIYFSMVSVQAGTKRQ

[2] = compounds altering viability of human ES cells (AID 493140; call rule not given here;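 note: cells exposed to compounds for four days before counting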); settings: human embryonic stem cell survival screen; stronger effect = higher value
[3] = P. berghei load reduction in hepatocytes – cell-based, HepG2, luciferase luminescence, HepG2 viability, primary screen (AID 624349; in the data active = parasite load remaining mostly below about 12%, no sharp cut-off; inactive = mostly above about 10%;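 note: 100% = mean of DMSO negative control wells on the same plate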); settings: P. berghei liver stage in HepG2, luciferase luminescence, concentration not given here; parasite load remaining: stronger effect = lower value; viability: measured here: HepG2 viability without parasites
[4] = viability loss with induced miR-34 in A549 – imaging, A549 dox-inducible miR-34, nuclei and caspase counts, primary screen (AID 1347080); settings: A549 miR-34 inducible, Hoechst nuclei count, 48 h
[5] = stronger effect = lower value, cell number ratio, induced over uninduced
[6] = measured here: relative caspase fold change +Dox/-Dox
[7] = measured here: total cells with miR-34 induction, stronger effect = lower value
[8] = measured here: total cells without miR-34 induction

Row | SMILES | fluorescence slope change [1] | survival [2] | parasite load remaining [3] | viability [3] | fold change [4, 5] | fold change [4, 6] | cell count [4, 7] | cell count [4, 8]
1 | O[C@@H]1[C@@H](O)C=C2CCN3Cc4cc5c(cc4[C@H]1C23)OCO5 (some centres undefined) | 10.1% (inactive) | 0.583 (inactive) | -0.065% (active) | 101% | 0.89 (inactive) | 1.09 | 2250 | 2530
2 | COC(=O)[C@H]1[C@H]2C[C@@H]3c4[nH]c5cc(OC)ccc5c4CCN3C[C@H]2C[C@@H](OC(=O)/C=C/c2cc(OC)c(OC)c(OC)c2)[C@@H]1OC | 61% (active) | 9.58 (inactive) | 26.9% (inactive) and 41.8% (inactive) | 94.2% and 77.7% | 0.865 (inactive) | 1.32 | 7260 | 8390
3 | C=C1C(c2ccc(C)cc2)=CCc2cc(C)cc(C)c21 | – | 98.5 (inactive) | – | – | 0.866 (inactive) | 0.886 | 1920 | 2210
4 | CO[C@@H]1[C@@H](OC(N)=O)[C@@H](O)C(Oc2ccc3c(O)c(NC(=O)c4ccc(O)c(CC=C(C)C)c4)c(=O)oc3c2C)OC1(C)C (some centres undefined) | 82.3% (active) | – | 78.5% (inactive) | 90.9% | 0.855 (inactive) | 1.4 | 9430 | 11000
5 | CCCCC/C=C\C[C@@H](O)/C=C/C=C\C/C=C\CCCC(=O)O | – | 89.3 (inactive) | – | – | 0.841 (inactive) | 1.54 | 4740 | 5630
6 | CCCCC[C@H](O)/C=C/[C@H]1OC(O)C[C@H](O)[C@@H]1C/C=C\CCCC(=O)O (some centres undefined) | – | 96.2 (inactive) | – | – | 0.852 (inactive) | 1.59 | 5370 | 6300
7 | CCCCCCCCCCCCCCCC(=O)OCC(COP(=O)(O)O)OC(=O)CCCCCCCCCCCCCCC (centres undefined) | – | 95.5 (inactive) | – | – | 0.922 (inactive) | 1.21 | 5850 | 6340
8 | CCCCC(C)(O)C/C=C/[C@H]1[C@H](O)CC(=O)[C@@H]1CCCCCCC(=O)O (some centres undefined) | – | 92.9 (inactive) | – | – | 0.933 (inactive) and 0.881 (inactive) | 1.28 and 1.98 | 6180 and 5400 | 6620 and 6130
9 | CCCCCCCCCCCCCCC[C@@H](O)[C@H](CO)NC(=O)CCCCCCC | – | 84.9 (inactive) | – | – | 0.925 (inactive) | 1.41 | 5910 | 6390
10 | COC(=O)C1=CO[C@@H](C)[C@H]2CN3CCc4c([nH]c5ccccc45)[C@@H]3C[C@H]12 | 76.8% (active) | 10.5 (inactive) | 108% (inactive) and 62.6% (inactive) | 97.4% and 74.1% | 0.773 (inactive) | 1.63 | 5880 | 7600
11 | CCCCC[C@H](O)/C=C/[C@@H]1[C@@H](C/C=C\CCCC(=O)O)[C@@H](O)C[C@@H]1O | – | 97.2 (inactive) | – | – | 0.891 (inactive) and 0.917 (inactive) | 1.22 and 1.29 | 5840 and 5720 | 6560 and 6230
12 | Cn1c(-c2ccc3c(c2)OCO3)cc(=O)c2ccccc21 | 6.8% (inactive) | 4.17 (inactive) | 95.4% (inactive) | 95.4% | 0.89 (inactive) | 1.11 | 8470 | 9520
13 | O=C1C=CC(=O)c2c1ccc1c2ccc2ccccc21 | 25.9% (inactive) | 5.83 (inactive) | 14.2% (inactive) and 61.1% (inactive) | 64.9% and 72.9% | 0.87 (inactive) | 1.13 | 7950 | 9140
14 | COC(C)(C)CCCC(C)C/C=C/C(C)=C/C(=O)O (centres undefined) | – | 91.1 (inactive) | – | – | 0.916 (inactive) | 0.969 | 5680 | 6210
15 | CCCCCCCCCCCCCCCCOCC(COP(=O)([O-])OCC[N+](C)(C)C)OC (centres undefined) | – | 64.4 (inactive) | – | – | 0.921 (inactive) | 1.04 | 5520 | 5990
16 | CCCCC[C@H](O)/C=C/[C@@H]1[C@@H](CCCCCCC(=O)O)[C@@H](O)C[C@H]1O | – | 96.8 (inactive) | – | – | 0.91 (inactive) and 0.991 (inactive) | 1.19 and 1.15 | 5960 and 6030 | 6550 and 6090
17 | C[C@H](CCC(=O)NCC(=O)O)[C@H]1CC[C@H]2[C@@H]3[C@H](O)C[C@@H]4C[C@H](O)CC[C@]4(C)[C@H]3C[C@H](O)[C@]12C | 91% (active) | 14.6 (inactive) | 142% (inactive) and 80.1% (inactive) | 103% and 76.4% | 0.862 (inactive) | 1.21 | 8770 | 10200
18 | CCCCCCCC/C=C\CCCCCCCC(=O)OC[C@@H](O)COP(=O)(O)O | – | 57.2 (inactive) | – | – | 0.957 (inactive) and 0.893 (inactive) | 1.42 and 0.522 | 6370 and 5350 | 6660 and 5990
19 | CC(=O)N[C@@H]1[C@@H](O[C@H](C)C(=O)O)[C@H](O)[C@@H](CO)O[C@@H]1O | – | – | 112% (inactive) | 105% | 0.861 (inactive) | 1.06 | 8610 | 10000
20 | CCCCCCCCCCCCCCC[C@@H](O)[C@H](CO)NC(C)=O | – | 81.5 (inactive) | – | – | 1.08 (inactive) | 1 | 5490 | 5090
21 | OCCN1C[C@@H](O)[C@@H](O)C(O)C1CO (some centres undefined) | – | – | 147% (inactive) and 57.2% (inactive) | 86.4% and 111% | 0.903 (inactive) | 5.56 | 12600 | 14000
22 | CCCCC[C@H](O)CC[C@H]1[C@H](O)CC(=O)[C@@H]1CCCCCCC(=O)O | – | 89 (inactive) | – | – | 0.898 (inactive) and 0.911 (inactive) | 0.955 and 1.31 | 5150 and 5260 | 5740 and 5770
23 | CCCCCCCCCCCCCCCCCCOC[C@@H](O)COP(=O)([O-])OCC[N+](C)(C)C | – | 71.2 (inactive) | – | – | 0.968 (inactive) | 0.597 | 5980 | 6180
24 | CCCCCCCCCCCCCCCCOCC(CO)OC(C)=O (centres undefined) | – | 63.3 (inactive) | – | – | 0.942 (inactive) | 1.66 | 5510 | 5840
25 | C[C@@H]1C(=O)O[C@H]2CC34[C@H]5C[C@@H](C(C)(C)C)[C@]36[C@@H](OC(=O)[C@@H]6O)O[C@@]4(C(=O)O5)[C@]21O (some centres undefined) | – | – | 93.7% (inactive) | 99.1% | 0.905 (inactive) | 1.08 | 9000 | 9940
26 | CC(C)(C)NCC(O)COc1cccc2c1CC(O)C(O)C2 (centres undefined) | – | – | 84.5% (inactive) | 104% | 0.89 (inactive) | 1.39 | 8980 | 10100
27 | O=c1cc(-c2ccc(O)cc2)oc2c(C3O[C@H](CO)[C@@H](O)[C@H](O)[C@H]3O)c(O)cc(O)c12 (some centres undefined) | – | 3.5 (inactive) | 96.7% (inactive) | 101% | 0.841 (inactive) | 1.12 | 8230 | 9780
28 | CN1CC[C@]23c4ccccc4N[C@H]1[C@]21CCN(C)[C@H]3Nc2ccccc21 | – | – | 122% (inactive) | 96.8% | 0.926 (inactive) | 1.16 | 9800 | 10600
29 | S=C(NC1CCCCC1)N1CCC(C2C=NC=N2)CC1 (centres undefined) | – | 6.25 (inactive) | 49.2% (inactive) | 96.4% | 0.857 (inactive) | 1.52 | 8240 | 9620
